# In PubChem BioAssay (NCATS):
# A number with no mark means an inactive call. Records with an inconclusive call do not appear. Entries that show only a call come without a potency. Active and inactive are the calls of the source. Unless noted, calls follow the shape of the dose curve; as a rule, active = well fitted curve in the direction sought with a large enough effect; inconclusive = small, poorly fitted or top-dose-only effect, or another doubt; inactive = no such curve, though single readings can be large; an effect the other way counts as inactive or inconclusive. Where a SMILES comes first, the peptide text is derived from it. Bridges are numbered along the chain shown (N, C = ends). [ ]: non-standard residue; d: D form. hArg = N=C(N)NCCCC[C@H](N)C(=O)O; Mpa = O=C(O)CCS
# How the values were obtained:
# [1] = biological target: ATP-dependent 6-phosphofructokinase (Trypanosoma brucei brucei) (UniProt O15648); assay: qHTS Assay to Find Inhibitors of T. brucei phosphofructokinase: hit validation (AID 492961);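 also: luminescence reports ADP formed as PFK phosphorylates fructose-6-phosphate with ATP; series mostly up to about 51 µM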
# Method in brief: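 PFK 1.25 nM, F6P 0.5 mM, ATP 0.1 mM, MgCl2 5 mM, 0.1 M TEA pH 8.0, Tween20 0.01%, BSA 0.1%; 45 min RT. ADP-Glo two-step detection, luminescence. qHTS titration; curve fitting with curve-class categorization.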
# [2] = biological target: Ubiquitin carboxyl-terminal hydrolase 1 (Homo sapiens) (UniProt O94782); assay: Inhibitors of USP1/UAF1: Pilot qHTS (AID 504865);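 also: rhodamine fluorescence freed from ubiquitin-rhodamine substrate followed over time; top concentration of the series differs between compounds; nearly all actives have a fitted effect of over 35% in size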
# Method in brief: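 Enzyme-free wells gave the negative control, while test wells held 1nM USP1/UAF1 preincubated with compound for 15 min at room temperature. Ub-Rho at 150nM final started the reaction, and fluorescence at 480/540 nm was recorded kinetically.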
# [3] = biological target: Estrogen receptor (Homo sapiens) (UniProt P03372); assay: qHTS assay for small molecule antagonists of estrogen receptor alpha signaling (AID 588513; active = well fitted curve in the direction sought with a large enough effect in the signal ratio, with a control signal flat, not every such curve was filed as active; the % refers to the signal ratio)
# Method in brief: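 Antagonist-mode qHTS in ER-alpha-UAS-bla HEK 293 cells: compound titration, 0.5nM estradiol for 18 h, CCF4 fluorescence, Hill-derived IC50.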
# [4] = biological target: Estrogen receptor (Homo sapiens) (UniProt P03372); assay: qHTS assay for small molecule agonists of estrogen receptor alpha signaling (AID 588514; calls by dose curve; also: nearly all actives have a fitted effect of over 70% in size)
# Method in brief: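 Fluorescence from CCF4 cleavage reports ER-alpha-driven beta-lactamase expression in HEK 293 cells treated 18 hrs at 37 C. Data normalized to 17-beta-estradiol (20 nM) and DMSO, fitted to Hill equation.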
# [5] = biological target: DNA dC->dU-editing enzyme APOBEC-3G (Homo sapiens) (UniProt Q9HC16); assay: qHTS for inhibitors of Vif-A3G interactions: Validation (AID 588379)
# Method in brief: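 Yellow fluorescence (Ex 488, Em 500-530) of Vif-coexpressing HeLa A3G-eYFP cells, scanned by Acumen cytometer, reports blocked A3G degradation. Cells plated at 700/well overnight at 37 deg C before compound addition, then a further overnight compound incubation at 37 deg C.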
# [6] = biological target: Androgen receptor (Homo sapiens) (UniProt P10275); assay: qHTS assay for small molecule agonists of androgen receptor signaling (AID 588515; active = well fitted curve in the direction sought with a large enough effect in the signal ratio, with a control signal flat; the % refers to the signal ratio); conditions: AR-UAS-bla HEK293, beta-lactamase ratio, agonist 16 h; active compounds read high
# Method in brief: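 Stimulation of an AR-responsive β-lactamase reporter in GripTite HEK293 cells was measured after 16 h compound exposure at 37 °C, via CCF4 fluorescence after 2 h RT. EC50 from Hill fits, normalized to R1881 at 30 nM.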
# Estrogen receptor (Homo sapiens), sequence (P03372 whole entry, looked up): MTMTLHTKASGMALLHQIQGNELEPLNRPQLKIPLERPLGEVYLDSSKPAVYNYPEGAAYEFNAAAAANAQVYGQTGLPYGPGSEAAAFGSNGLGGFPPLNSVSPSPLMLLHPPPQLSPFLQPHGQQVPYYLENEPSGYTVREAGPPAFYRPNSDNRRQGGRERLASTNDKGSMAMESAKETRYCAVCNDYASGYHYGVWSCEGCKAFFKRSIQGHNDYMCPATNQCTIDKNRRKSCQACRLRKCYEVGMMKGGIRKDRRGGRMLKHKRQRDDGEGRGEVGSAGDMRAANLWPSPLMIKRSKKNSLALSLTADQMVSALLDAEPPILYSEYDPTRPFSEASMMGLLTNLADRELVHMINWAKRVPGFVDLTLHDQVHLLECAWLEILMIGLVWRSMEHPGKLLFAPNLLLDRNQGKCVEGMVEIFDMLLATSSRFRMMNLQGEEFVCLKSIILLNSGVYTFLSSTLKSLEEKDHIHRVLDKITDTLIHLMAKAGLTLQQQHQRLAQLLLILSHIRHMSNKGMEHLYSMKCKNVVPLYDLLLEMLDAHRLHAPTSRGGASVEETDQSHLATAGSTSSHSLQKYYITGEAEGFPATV
# DNA dC->dU-editing enzyme APOBEC-3G (Homo sapiens), sequence (Q9HC16 whole entry, looked up): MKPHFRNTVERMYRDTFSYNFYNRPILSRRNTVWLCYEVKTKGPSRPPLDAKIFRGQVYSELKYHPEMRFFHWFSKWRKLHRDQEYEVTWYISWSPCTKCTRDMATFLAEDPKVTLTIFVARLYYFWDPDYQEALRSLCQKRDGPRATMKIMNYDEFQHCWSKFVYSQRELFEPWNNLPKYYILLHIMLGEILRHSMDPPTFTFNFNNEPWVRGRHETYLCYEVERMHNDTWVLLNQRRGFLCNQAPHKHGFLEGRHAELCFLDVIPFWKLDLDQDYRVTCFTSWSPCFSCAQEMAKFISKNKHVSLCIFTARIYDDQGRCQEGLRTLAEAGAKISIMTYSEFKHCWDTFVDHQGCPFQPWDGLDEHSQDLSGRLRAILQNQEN
# Ubiquitin carboxyl-terminal hydrolase 1 (Homo sapiens), sequence (O94782 whole entry, looked up): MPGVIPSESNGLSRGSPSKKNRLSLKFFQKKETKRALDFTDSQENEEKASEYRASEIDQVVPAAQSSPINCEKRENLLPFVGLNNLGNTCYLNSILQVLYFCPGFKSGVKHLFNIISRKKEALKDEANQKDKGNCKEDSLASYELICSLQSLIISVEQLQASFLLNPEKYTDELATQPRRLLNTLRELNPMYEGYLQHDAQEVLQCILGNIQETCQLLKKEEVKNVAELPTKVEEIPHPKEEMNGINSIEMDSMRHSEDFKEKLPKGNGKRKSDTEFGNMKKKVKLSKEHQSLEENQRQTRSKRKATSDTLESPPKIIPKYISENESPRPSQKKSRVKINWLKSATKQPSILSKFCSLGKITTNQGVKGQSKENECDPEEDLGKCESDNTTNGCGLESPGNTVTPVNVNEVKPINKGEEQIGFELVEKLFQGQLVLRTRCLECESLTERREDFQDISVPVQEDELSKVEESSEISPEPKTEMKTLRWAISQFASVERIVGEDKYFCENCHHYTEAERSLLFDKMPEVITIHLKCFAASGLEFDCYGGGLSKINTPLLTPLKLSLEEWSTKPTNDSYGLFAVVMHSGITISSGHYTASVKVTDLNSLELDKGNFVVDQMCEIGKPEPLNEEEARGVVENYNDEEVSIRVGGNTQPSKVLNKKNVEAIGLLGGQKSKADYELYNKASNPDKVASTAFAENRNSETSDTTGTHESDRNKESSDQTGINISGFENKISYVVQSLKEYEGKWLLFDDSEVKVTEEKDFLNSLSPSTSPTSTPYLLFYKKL
# ATP-dependent 6-phosphofructokinase (Trypanosoma brucei brucei), sequence (O15648 whole entry, looked up): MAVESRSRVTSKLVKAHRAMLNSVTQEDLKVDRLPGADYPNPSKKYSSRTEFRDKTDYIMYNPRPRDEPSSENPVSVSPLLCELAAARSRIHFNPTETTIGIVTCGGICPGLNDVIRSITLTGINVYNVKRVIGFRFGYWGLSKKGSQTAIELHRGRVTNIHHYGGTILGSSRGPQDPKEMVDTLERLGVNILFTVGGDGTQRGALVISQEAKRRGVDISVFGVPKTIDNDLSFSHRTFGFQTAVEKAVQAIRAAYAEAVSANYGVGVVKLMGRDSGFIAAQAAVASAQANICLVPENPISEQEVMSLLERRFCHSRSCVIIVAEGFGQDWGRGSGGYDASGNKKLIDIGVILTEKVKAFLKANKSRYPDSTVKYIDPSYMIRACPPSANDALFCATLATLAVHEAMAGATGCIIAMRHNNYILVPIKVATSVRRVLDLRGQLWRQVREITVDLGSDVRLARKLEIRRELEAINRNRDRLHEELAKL
# Androgen receptor (Homo sapiens), sequence (P10275 whole entry, looked up): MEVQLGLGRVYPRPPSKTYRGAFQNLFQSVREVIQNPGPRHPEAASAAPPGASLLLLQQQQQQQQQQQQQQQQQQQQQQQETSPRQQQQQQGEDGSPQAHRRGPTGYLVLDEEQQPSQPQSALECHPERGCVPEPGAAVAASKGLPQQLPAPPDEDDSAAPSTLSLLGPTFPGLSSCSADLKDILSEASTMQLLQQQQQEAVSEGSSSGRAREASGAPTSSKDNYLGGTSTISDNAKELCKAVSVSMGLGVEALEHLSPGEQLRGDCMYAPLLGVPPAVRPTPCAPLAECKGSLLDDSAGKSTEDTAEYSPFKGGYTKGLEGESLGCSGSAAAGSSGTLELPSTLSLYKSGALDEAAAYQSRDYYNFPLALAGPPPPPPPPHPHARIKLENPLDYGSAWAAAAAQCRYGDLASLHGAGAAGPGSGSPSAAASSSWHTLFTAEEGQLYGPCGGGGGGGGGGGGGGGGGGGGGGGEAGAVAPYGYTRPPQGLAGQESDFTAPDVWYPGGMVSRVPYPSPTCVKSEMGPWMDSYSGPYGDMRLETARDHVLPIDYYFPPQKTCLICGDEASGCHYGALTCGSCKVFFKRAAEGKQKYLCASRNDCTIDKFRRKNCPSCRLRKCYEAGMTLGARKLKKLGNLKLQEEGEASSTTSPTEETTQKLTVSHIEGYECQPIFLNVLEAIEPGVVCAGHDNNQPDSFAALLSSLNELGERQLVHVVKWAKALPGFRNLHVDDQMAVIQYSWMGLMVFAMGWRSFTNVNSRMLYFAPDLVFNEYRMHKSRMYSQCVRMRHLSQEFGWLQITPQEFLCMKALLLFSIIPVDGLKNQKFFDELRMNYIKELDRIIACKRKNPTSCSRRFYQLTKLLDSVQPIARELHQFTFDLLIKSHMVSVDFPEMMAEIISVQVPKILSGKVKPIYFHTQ
smiles,measurement,setting,value
O=C(OOC(=O)c1ccccc1)c1ccccc1,outcome,[1],inactive
same,Potency,[2],inactive
same,outcome,[3],inactive
same,outcome,[4],inactive
NC(=O)CC[C@@H](N)C(=O)O,outcome,[1],inactive
same,Potency,[2],inactive
NCC1CCC(C(=O)Oc2ccc(CCC(=O)O)cc2)CC1 (centres undefined),outcome,[1],inactive
same,Potency,[2],inactive
C=CCSCC1Nc2cc(Cl)c(S(N)(=O)=O)cc2S(=O)(=O)N1 (centres undefined),outcome,[1],inactive
same,Potency,[2],inactive
c1ccc2[nH]ccc2c1,outcome,[1],inactive
same,Potency,[2],inactive
CC(=O)Nc1cccc(O)c1,outcome,[1],inactive
same,Potency,[2],inactive
same,outcome,[3],inactive
same,outcome,[4],inactive
NS(=O)(=O)c1cc2c(cc1C(F)(F)F)NCNS2(=O)=O,outcome,[1],inactive
same,Potency,[2],inactive
CCCCCCCCCCOc1cc2c(=O)c(C(=O)OCC)c[nH]c2cc1OCC,outcome,[1],inactive
same,Potency,[2],inactive
CC(C)(C)C(=O)OCOC(=O)[C@@H]1N2C(=O)[C@@H](NC(=O)[C@H](N)c3ccccc3)[C@H]2SC1(C)C,outcome,[1],inactive
same,Potency,[2],inactive
O=c1[nH]cnc2nc[nH]c12,outcome,[1],inactive
same,Potency,[2],inactive
Cc1ccc(C(C)C)c(O)c1,outcome,[1],inactive
same,Potency,[2],inactive
same,outcome,[3],inactive
CCOC(N)=O,outcome,[1],inactive
same,Potency,[2],inactive
C[N+](C)(C)CC[N+]1(C)Cc2c(Cl)c(Cl)c(Cl)c(Cl)c2C1,outcome,[1],inactive
same,Potency,[2],inactive
same,outcome,[5],inactive
CC(C(=O)O)c1ccc2c(c1)Cc1cccnc1O2 (centres undefined),outcome,[1],inactive
same,Potency,[2],inactive
CN(C(=O)c1c(O)c2ccccc2n(C)c1=O)c1ccccc1,outcome,[1],inactive
same,Potency,[2],inactive
same,outcome,[5],inactive
CC(=O)Oc1cccc(O)c1,outcome,[1],inactive
same,Potency,[2],inactive
CCCC(O)C(CC)CO (centres undefined),outcome,[1],inactive
same,Potency,[2],inactive
same,outcome,[3],inactive
same,outcome,[4],inactive
Cc1cc(OI)c(C(C)C)cc1-c1cc(C(C)C)c(OI)cc1C,outcome,[1],inactive
same,Potency,[2],inactive
Cc1cc(-n2nc3ccc(Cl)cc3n2)c(O)c(C(C)(C)C)c1,outcome,[1],inactive
same,Potency,[2],inactive
FC(F)(F)C(Cl)Br (centres undefined),outcome,[1],inactive
same,Potency,[2],inactive
same,outcome,[3],inactive
same,outcome,[4],inactive
CC(=O)N[C@@H](Cc1ccc(O)cc1)C(=O)O,outcome,[1],inactive
same,Potency,[2],inactive
CN1C[C@@H]2C[C@H]1CN2c1cc2c(cc1F)c(=O)c(C(=O)O)cn2C1CC1,outcome,[1],inactive
same,Potency,[2],inactive
CC(=O)NCc1c(I)c(NC(C)=O)c(I)c(C(=O)O)c1I,outcome,[1],inactive
same,Potency,[2],inactive
O=C1c2ccccc2S(=O)(=O)N1CCCCN1CCN(c2ncccn2)CC1,outcome,[1],inactive
same,Potency,[2],inactive
same,outcome,[5],inactive
O=C(O)COC(=O)Cc1ccccc1Nc1c(Cl)cccc1Cl,outcome,[1],inactive
same,Potency,[2],inactive
CC(=O)Nc1ccc(C(=O)O)cc1,outcome,[1],inactive
same,Potency,[2],inactive
same,outcome,[3],inactive
same,outcome,[4],inactive
Cc1cc(NC(=O)C2=C(O)c3ccccc3S(=O)(=O)N2C)no1,Potency,[2],inactive
C/C=C/C(=O)N(CC)c1ccccc1C,Potency,[2],inactive
CC[N+](CC)(CC(=O)Nc1c(C)cccc1C)Cc1ccccc1,Potency,[2],inactive
same,outcome,[3],inactive
same,outcome,[4],inactive
O=C(Cn1ccnc1[N+](=O)[O-])NCCO,Potency,[2],inactive
CN[C@@H]1[C@H](O)[C@H](NC)[C@H]2O[C@@]3(O)C(=O)C[C@@H](C)O[C@H]3O[C@@H]2[C@H]1O,outcome,[5],inactive
Cc1cc(C)nc(NS(=O)(=O)c2ccc(N)cc2)n1,Potency,[2],inactive
NS(=O)(=O)c1cc(C2(O)NC(=O)c3ccccc32)ccc1Cl (centres undefined),Potency,[2],inactive
Nc1ncnc2c1ncn2[C@@H]1O[C@H](COP(=O)(O)O)[C@@H](O)[C@H]1O,Potency,[2],inactive
O=C(O)CCCc1ccccc1,Potency,[2],inactive
NC(=O)NC1NC(=O)NC1=O (centres undefined),Potency,[2],inactive
NC(=O)[C@@H]1CSSCCC(=O)N[C@@H](CCCCN=C(N)N)C(=O)NCC(=O)N[C@@H](CC(=O)O)C(=O)N[C@@H](Cc2c[nH]c3ccccc23)C(=O)N2CCC[C@H]2C(=O)N1 ([Mpa][hArg]GDWPC-NH2; disulfide 1-7),Potency,[2],inactive
CC1CCc2cc(F)cc3c(=O)c(C(=O)O)cn1c23 (centres undefined),Potency,[2],inactive
O=C(O)c1ccccc1C(=O)Nc1ccc(S(=O)(=O)Nc2nccs2)cc1,Potency,[2],inactive
O=C(O)CCCCC1CCSS1 (centres undefined),Potency,[2],inactive
same,outcome,[5],inactive
same,outcome,[3],inactive
same,outcome,[4],inactive
O=C(O)c1ccccc1OP(=O)(O)O,Potency,[2],inactive
NS(=O)(=O)c1ccc(C(=O)O)cc1,Potency,[2],inactive
C[C@@H]1O[C@@H](OC[C@H]2O[C@@H](Oc3c(-c4ccc(O)c(O)c4)oc4cc(O)cc(O)c4c3=O)[C@H](O)[C@@H](O)[C@@H]2O)[C@H](O)[C@H](O)[C@H]1O,Potency,[2],inactive
CCCCOC(=O)c1ccc(N)cc1,Potency,[2],inactive
same,outcome,[3],inactive
C[n+]1ccccc1/C=N/O,Potency,[2],inactive
Cc1c(N(C)C)c(=O)n(-c2ccccc2)n1C,Potency,[2],inactive
same,outcome,[3],inactive
same,outcome,[4],inactive
CC(C)=CCC/C(C)=C/CO,outcome,[1],inactive
same,Potency,[2],inactive
same,activation,[6],8.43%
Cn1c([N+](=O)[O-])cnc1COC(N)=O,Potency,[2],inactive
Cc1cccc(Nc2ccccc2C(=O)O)c1C,Potency,[2],inactive
C[N+]1(C)CCCC(OC(=O)C(O)(c2ccccc2)c2ccccc2)C1 (centres undefined),Potency,[2],inactive
Nc1ccc(S(=O)(=O)c2ccc(N)cc2)cc1,Potency,[2],inactive
same,outcome,[3],inactive
same,outcome,[4],inactive
OC(CCN1CCCC1)(c1ccccc1)C1CCCCC1 (centres undefined),Potency,[2],inactive
COC(=O)c1ccc(O)cc1,outcome,[1],inactive
same,Potency,[2],inactive
same,outcome,[4],inactive
Cc1ccsc1/C=C/C1=NCCCN1C,Potency,[2],inactive
Cn1c(=O)c2c(ncn2CCO)n(C)c1=O,Potency,[2],inactive
OC[C@@H](O)[C@@H](O)[C@H](O)[C@H](O)CO,outcome,[1],inactive
same,Potency,[2],inactive
same,outcome,[4],inactive
CC(=O)NS(=O)(=O)c1ccc(N)cc1,Potency,[2],inactive
same,outcome,[3],inactive
same,outcome,[4],inactive
CC(=O)N[C@@H](CC(C)C)C(=O)O,Potency,[2],inactive
COc1ccc(O)cc1,outcome,[1],inactive
same,Potency,[2],inactive
same,activation,[6],-4.19%
O=C(CCBr)N1CCN(C(=O)CCBr)CC1,Potency,[2],inactive
C1CCN2C[C@@H]3C[C@@H](CN4CCCC[C@@H]34)[C@H]2C1,Potency,[2],inactive
same,outcome,[5],inactive
COc1ccccc1OCC(O)CO (centres undefined),Potency,[2],inactive
COc1nccnc1NS(=O)(=O)c1ccc(N)cc1,Potency,[2],inactive
